3CLpro inhibitor = SARS-CoV 3CLpro protease inhibition. recombinant SARS-CoV 3CLpro, quenched FRET peptide cleavage. inhibition, % at 6 µM. hit rate 0.14% among 290,000. AID 1706; in the data active = inhibition above about 12%
Bead autofluor = compound fluorescence in toxin protease inhibitor counterscreen. compound autofluorescence counterscreen, microsphere flow cytometry; active compounds read high. hit rate 3.1% among 360,000. fluorescence intensity (concentration not given with the values); in the data active = fluorescence intensity above about 16000; inconclusive = no clear call, values can overlap the other calls
Anthrax LF inh2 = inhibitors of Bacillus anthracis lethal factor protease. P15917. multiplex microsphere protease cleavage assay, LF. inhibition, % at 10 µM. hit rate 0.12% among 360,000. AID 588501; note: plate controls were buffer without enzyme for full effect and enzyme alone for no effect
Target sequence (P15917 whole entry, looked up): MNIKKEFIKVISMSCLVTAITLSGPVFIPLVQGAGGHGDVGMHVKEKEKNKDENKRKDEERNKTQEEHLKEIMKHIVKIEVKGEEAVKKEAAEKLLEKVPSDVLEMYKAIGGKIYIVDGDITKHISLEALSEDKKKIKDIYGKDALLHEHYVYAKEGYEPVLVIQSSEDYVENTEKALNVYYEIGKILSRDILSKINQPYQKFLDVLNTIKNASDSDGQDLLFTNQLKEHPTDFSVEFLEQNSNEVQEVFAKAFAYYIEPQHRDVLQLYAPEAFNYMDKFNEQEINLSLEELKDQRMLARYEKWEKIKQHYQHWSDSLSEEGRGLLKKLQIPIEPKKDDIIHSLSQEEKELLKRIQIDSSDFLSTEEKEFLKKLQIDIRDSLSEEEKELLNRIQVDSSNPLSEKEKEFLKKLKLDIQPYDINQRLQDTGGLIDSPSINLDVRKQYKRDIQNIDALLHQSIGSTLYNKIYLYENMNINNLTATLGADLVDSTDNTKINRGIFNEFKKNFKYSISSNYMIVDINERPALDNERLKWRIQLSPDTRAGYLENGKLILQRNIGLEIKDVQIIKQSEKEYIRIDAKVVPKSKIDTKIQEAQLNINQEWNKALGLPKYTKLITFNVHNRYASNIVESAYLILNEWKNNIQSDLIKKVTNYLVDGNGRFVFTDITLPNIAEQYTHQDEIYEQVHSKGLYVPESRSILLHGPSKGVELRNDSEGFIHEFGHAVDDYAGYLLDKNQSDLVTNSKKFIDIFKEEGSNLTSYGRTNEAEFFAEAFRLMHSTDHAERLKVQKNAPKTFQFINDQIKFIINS
BoNT A protease = BoNT A light chain protease inhibition; multiplex microsphere protease substrate cleavage, flow cytometry; inhibition, % at 10 µM; hit rate 0.17% among 360,000; AID 588499; note: plate controls were buffer without enzyme for full effect and enzyme alone for no effect
BoNT-F LC inh = inhibitors of Botulinum neurotoxin F light chain protease; Multiplex microsphere protease cleavage assay, flow cytometry; inhibition, % at 10 µM; hit rate 0.22% among 360,000; AID 588497; in the data active = inhibition above about 35%, passing the limit was not always enough; inconclusive = no clear call, values can overlap the other calls; note: plate controls were buffer without enzyme for full effect and enzyme alone for no effect
Active calls of the source: *. Compounds with a hit are over-represented: about 3.5% of the library has one in this group of screens. Cut-off read from the data, not from the text of the source, unless noted: active = inhibition above about 30%; inconclusive = no clear call, values can overlap the other calls; inactive = below that.

Screening COc1cc(S(=O)(=O)N2CCOCC2)ccc1NC(=O)COC(=O)CC12CC3CC(CC(C3)C1)C2 returned 3CLpro inhibitor 0.1, Bead autofluor 24036*, Anthrax LF inh2 -2.9, BoNT A protease -1.8 and BoNT-F LC inh -6.0.
`O=S(Cc1ccc(Cl)cc1)CC(O)(c1ccccc1)c1ccccc1` (configuration not stated) gave 3CLpro inhibitor 7.9, Bead autofluor 10823, Anthrax LF inh2 10.7, BoNT A protease -1.0 and BoNT-F LC inh -0.7.
For CCN(CC)c1nc2ccccc2n2cnnc12 the results were 3CLpro inhibitor 1.4, Bead autofluor 23917*, Anthrax LF inh2 -8.2, BoNT A protease -2.1 and BoNT-F LC inh -4.4.
For O=C(O)c1ccc(-n2nnnc2SCc2ccccc2F)cc1 the results were 3CLpro inhibitor 1.9, Bead autofluor 4378, Anthrax LF inh2 -3.4, BoNT A protease 0.4 and BoNT-F LC inh -0.7.
Screening CCOC(=O)c1ccccc1NC(=O)CSc1nnc(Cc2cccn2C)n1-c1ccc(F)cc1 returned 3CLpro inhibitor 2.8, Bead autofluor 23284*, Anthrax LF inh2 -5.8, BoNT A protease 0.8 and BoNT-F LC inh -0.5.
For Cc1cc(C(=O)NCCC2=CCCCC2)c(C)o1 the results were 3CLpro inhibitor -0.2, Bead autofluor 16581*, Anthrax LF inh2 0.3, BoNT A protease -0.2 and BoNT-F LC inh 0.3.
`Cc1ccc(-n2nc3c4c(cccc4c2=O)-c2ccccc2-3)cc1` gave 3CLpro inhibitor -0.2, Bead autofluor 19852*, Anthrax LF inh2 1.3, BoNT A protease 7.5 and BoNT-F LC inh 9.1.
Screening COc1ccc(C(=O)N(C)C(C)c2nccs2)cc1OC1CCN(C(C)=O)CC1 (configuration not stated) returned Bead autofluor 3016, Anthrax LF inh2 -1.9, BoNT A protease 0.0 and BoNT-F LC inh -5.2.
Screening COc1ccc(CN/C=C2\CCCCC2=O)cc1 returned 3CLpro inhibitor 0.3, Bead autofluor 22197*, Anthrax LF inh2 1.0, BoNT A protease inconclusive and BoNT-F LC inh -4.4.
For Cc1cc(CNC(=O)CC2C(=O)NCCN2CC(c2ccccc2)c2ccccc2)on1 (configuration not stated) the results were 3CLpro inhibitor 0.5, Bead autofluor 2777, Anthrax LF inh2 -0.1, BoNT A protease 0.6 and BoNT-F LC inh -3.2.
`Cn1c(=O)c2[nH]c(-c3ccccc3)nc2n(C)c1=O` gave 3CLpro inhibitor -1.3.
O=C(CSc1ncnc2nc[nH]c12)c1ccc2ccccc2c1 was read as 3CLpro inhibitor -1.6, Bead autofluor 2541, Anthrax LF inh2 -2.8, BoNT A protease -0.2 and BoNT-F LC inh -3.7.
For C=CCN(CC=C)c1ccc(N2C(=O)C3CCCCC3C2=O)cc1[N+](=O)[O-] (configuration not stated) the results were 3CLpro inhibitor 5.7, Bead autofluor 4435, Anthrax LF inh2 -4.8, BoNT A protease 0.1 and BoNT-F LC inh -1.7.
`CC1(C)CC(=O)c2cnc(NC(=O)CSc3nc4ccccc4o3)nc2C1` gave 3CLpro inhibitor 1.1, Bead autofluor 5209, Anthrax LF inh2 -3.3, BoNT A protease -1.2 and BoNT-F LC inh -33.4.
CC(=O)N1CCc2cc(S(=O)(=O)NC(C)c3ccccc3)ccc21 (configuration not stated) was read as 3CLpro inhibitor -7.1, Bead autofluor 5558, Anthrax LF inh2 2.5, BoNT A protease -0.4 and BoNT-F LC inh 2.2.
For O=C(NCc1ccco1)c1cc(-c2ccc(F)cc2)on1 the results were 3CLpro inhibitor -0.7, Bead autofluor 22220*, Anthrax LF inh2 -7.9, BoNT A protease 2.9 and BoNT-F LC inh 1.1.
For O=C1c2cccc3c(N4CCCCC4)ccc(c23)C(=O)N1CCO the results were 3CLpro inhibitor -4.2, Bead autofluor 3264, Anthrax LF inh2 1.7, BoNT A protease 5.0 and BoNT-F LC inh 15.5.
For CCCN1CCc2c(sc3nc(SCC)n(-c4ccccc4)c(=O)c23)C1 the results were 3CLpro inhibitor 0.8, Bead autofluor 5969, Anthrax LF inh2 14.8, BoNT A protease 33.9* and BoNT-F LC inh 5.1.
Screening CCOc1ccc(N2C(=O)c3cccnc3C2Nc2ccc(Cl)cc2)cc1 (configuration not stated) returned 3CLpro inhibitor 2.0, Bead autofluor 21889*, Anthrax LF inh2 0.4, BoNT A protease 1.9 and BoNT-F LC inh 1.1.
`COc1cc(C(=O)Nc2ccc(N3CCCS3(=O)=O)cc2)c([N+](=O)[O-])cc1OC` gave Bead autofluor 18232*, Anthrax LF inh2 -11.8, BoNT A protease -50.5 and BoNT-F LC inh -85.4.
For COc1ccc(/C=C/C(=O)c2sc(-c3ccccc3)nc2C)cc1 the results were 3CLpro inhibitor 1.7, Bead autofluor 23221*, Anthrax LF inh2 3.4, BoNT A protease 2.1 and BoNT-F LC inh -2.3.
For C=CCNC(=O)c1cccc(Br)c1 the results were 3CLpro inhibitor -6.4, Bead autofluor 23849*, Anthrax LF inh2 -1.1, BoNT A protease -2.6 and BoNT-F LC inh -3.9.
For Cc1ccc(NC(=O)CSc2nnc3c(n2)[nH]c2ccccc23)cc1 the results were 3CLpro inhibitor -0.3, Bead autofluor 3731, Anthrax LF inh2 -7.6, BoNT A protease 0.4 and BoNT-F LC inh -11.7.
CCn1c(-c2cccnc2Cl)nc2cc(Cl)c(Cl)cc21 was read as 3CLpro inhibitor -2.1, Bead autofluor 23561*, Anthrax LF inh2 -1.6, BoNT A protease inconclusive and BoNT-F LC inh -0.1.
For CCC(=O)N1CCc2cc(OC)c(OC)cc2C1COc1ccc(C(=O)OC)cc1 (configuration not stated) the results were 3CLpro inhibitor -0.4, Bead autofluor 21370*, Anthrax LF inh2 -1.1, BoNT A protease -2.1 and BoNT-F LC inh -2.7.
CN1CCN(c2ccc3sc(-n4ccc5ccccc54)nc3c2)CC1 was read as Bead autofluor 3797, Anthrax LF inh2 -6.1, BoNT A protease -0.4 and BoNT-F LC inh -5.1.
CCOc1ccc(Cl)cc1-c1cc(C(=O)NCC2CCCCC2)[nH]n1 was read as Bead autofluor 4065, Anthrax LF inh2 -3.5, BoNT A protease -0.3 and BoNT-F LC inh -4.4.
Screening CCOC(=O)C1CCN(C(=O)c2ccc(CNS(=O)(=O)c3ccc(C)cc3)cc2)CC1 returned 3CLpro inhibitor 5.3, Bead autofluor 4848, Anthrax LF inh2 -2.7, BoNT A protease 0.6 and BoNT-F LC inh -3.1.
Screening COc1cc(C(=O)OCC(=O)NCCC2=CCCCC2)cc(OC)c1OC returned Bead autofluor 5857, Anthrax LF inh2 -0.7, BoNT A protease -2.1 and BoNT-F LC inh -7.9.
Screening CCOc1ccc(C2SCC(=O)Nc3c2c(=O)[nH]n3C2CCCCCC2)cc1 (configuration not stated) returned 3CLpro inhibitor 3.2, Bead autofluor 24510*, Anthrax LF inh2 -6.0, BoNT A protease inconclusive and BoNT-F LC inh -7.9.
O=C(Cn1c(=S)[nH]c2ccccc2c1=O)N1CCC2(CC1)OCCO2 was read as 3CLpro inhibitor 0.7, Bead autofluor 24695*, Anthrax LF inh2 -3.6, BoNT A protease -4.3 and BoNT-F LC inh -7.2.
O=C(O)[C@H]1CCCC[C@H]1C(=O)NCCNC(=O)[C@@H]1CCCC[C@@H]1C(=O)O was read as 3CLpro inhibitor 5.6, Bead autofluor 23932*, Anthrax LF inh2 -2.4, BoNT A protease inconclusive and BoNT-F LC inh -4.7.

Screening results from PubChem.
